Reference: PubChem BioAssay (Tox21)
Inconclusive results are not listed. Calls of active or inactive are those of the source. Unless noted, calls come from the whole dose curve; as a rule, active = well fitted curve in the direction sought with a large enough effect in the repeat runs; inconclusive = weak or mixed curves; inactive = no such curve, though single readings can be large; an effect the other way counts as inactive or inconclusive.

Experiments:
[1] = qHTS assay to identify small molecule antagonists of the TGF-beta/Smad signaling pathway - cell viability counter screen (AID 1346824); note: nearly all actives have a fitted effect of over 50% in size
Outline: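 SBE-bla HEK 293T cells, incubated overnight, then compound plus 0.25 ng/mL TGF-beta1 (stock added) for 5 hr at 37 C. Viability was read in the same wells by CellTiter-Glo luminescence after 30 min at room temperature.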

[2] = qHTS assay to identify small molecule agonists of the TGF-beta/Smad signaling pathway - cell viability counter screen (AID 1346829); note: top concentration of the series differs between compounds; nearly all actives have a fitted effect of over 45% in size
Outline: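 SBE-bla HEK 293T cells plated overnight, compound exposure 5 hr at 37 C. Viability read in the same wells by CellTiter-Glo luminescence after 30 min at room temperature, following the beta-lactamase read.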

[3] = qHTS assay to identify small molecule agonists of the TGF-beta/Smad signaling pathway (AID 1346859; active = well fitted activation curve with a large enough effect in the signal ratio in the repeat runs, not every such curve was filed as active; the % refers to the signal ratio; note: series mostly up to about 77 µM)
Outline: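 Dual-wavelength fluorescence (460/530 nm emission) quantified beta-lactamase expression under the Smad binding element in HEK 293T cells following 5 hr compound treatment at 37 C.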

[4] = target: Thyrotropin-releasing hormone receptor (Homo sapiens) (UniProt P34981); experiment: qHTS assay to identify small molecule antagonists of the thyrotropin-releasing hormone receptor (TRHR) signaling pathway (AID 1346877; active = well fitted inhibition curve with a large enough effect in the repeat runs, not every such curve was filed as active; note: series mostly up to about 51 µM)
Outline: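 In this cell-based calcium flux format, HEK293 cells expressing TRHR received test compound for 5 min before the agonist TRH (1 nM final). Dye loading lasted 2 h at 37 °C.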

[5] = target: Thyrotropin-releasing hormone receptor (Homo sapiens) (UniProt P34981); experiment: qHTS assay to identify small molecule agonists of the thyrotropin-releasing hormone receptor (TRHR) signaling pathway (AID 1346891; calls by dose curve; note: series mostly up to about 58 µM)
Outline: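 Kinetic fluorescence (3 min, 1 s intervals) reported intracellular calcium after compound transfer onto TRHR-Hek293 cells pre-loaded with dye for 2 h at 37 °C.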

[6] = Human pregnane X receptor (PXR) small molecule agonists, qHTS cell viability counter screen (AID 1346977); note: nearly all actives have a fitted effect of over 50% in size; note: potency is the fitted concentration of half-maximal effect
Outline: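 HepG2 cells stably carrying the PXR-Luc reporter are cultured with 5% charcoal-stripped FBS and treated with compounds for 24hr. CellTiter-Fluor is added at 23hr and fluorescence is read after 1hr.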

[7] = Caspase-3/7 induction in HepG2 cells by small molecules, qHTS assay (AID 1346978); note: nearly all actives have a fitted effect of over 15% in size; note: potency is the fitted concentration of half-maximal effect
Outline: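 Wild-type HepG2 cells, 2,000/well, settled 5 hr at 37 C and 5% CO2, then compound-treated for 17 hr; caspase-3/7 activity read by luminescent Caspase-Glo 3/7 after 30 min at room temperature.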

[8] = Caspase-3/7 induction in CHO-K1 cells by small molecules, qHTS cell viability counter screen (AID 1346979); note: nearly all actives have a fitted effect of over 35% in size; note: potency is the fitted concentration of half-maximal effect
Outline: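 Seeding: 1,500 CHO-K1 cells/well. Rest: 5hr, 37C. Treatment: compounds in DMSO, 16hr. Read: CellTiter-Fluor, 1hr, fluorescence.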

[9] = Caspase-3/7 induction in CHO-K1 cells by small molecules, qHTS assay (AID 1346980); note: nearly all actives have a fitted effect of over 15% in size
Outline: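 Wild-type CHO-K1 cells exposed to compounds for 17hr at 37 C, 5% CO2. Caspase-3/7 activity then measured by Caspase-Glo 3/7 luminescence after 30min at room temperature.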

[10] = Caspase-3/7 induction in HepG2 cells by small molecules, qHTS cell viability counter screen (AID 1346981); note: nearly all actives have a fitted effect of over 30% in size; note: potency is the fitted concentration of half-maximal effect
Outline: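 Counter screen for cytotoxicity: HepG2 exposed 16 hr to compounds, then CellTiter-Fluor viability signal (fluorescence, 1 hr reagent incubation).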

[11] = target: Nuclear receptor subfamily 1 group I member 2 (Homo sapiens) (UniProt O75469); experiment: Human pregnane X receptor (PXR) small molecule agonists, qHTS assay (AID 1346982); note: nearly all actives have a fitted effect of over 35% in size; note: potency is the fitted concentration of half-maximal effect
Outline: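 Luminescence (ONE-Glo, 30 min RT) after 24 hr compound exposure of PXR-Luc HepG2 cells; cells rested 5 hr post-plating in 5% charcoal-stripped FBS medium.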

[12] = target: Cytochrome P450 2D6 (Homo sapiens) (UniProt P10635); experiment: Cytochrome P450 Family 2 Subfamily D Member 6 (CYP2D6) small molecule antagonists: luciferase reporter qHTS assay (AID 1671196); note: nearly all actives have a fitted effect of over 50% in size; note: potency is the fitted concentration of half-maximal effect
Outline: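 Inhibition of CYP2D6 was gauged by loss of luminescence, since light produced tracks the luciferin generated from a proluciferin substrate. A 10 min room-temperature preincubation preceded 1 h NADPH-supported turnover.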

[13] = target: Cytochrome P450 2C19 (Homo sapiens) (UniProt P33261); experiment: Cytochrome P450 Family 2 Subfamily C Member 19 (CYP2C19) small molecule antagonists: luciferase reporter qHTS assay (AID 1671197); note: nearly all actives have a fitted effect of over 65% in size; note: potency is the fitted concentration of half-maximal effect
Outline: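 P450-Glo CYP2C19 system: enzyme-substrate mix with compound 10 min at room temperature, then NADPH regeneration solution, 1 h at 37C. Proluciferin-to-luciferin conversion detected by luminescence after 20 min with detection reagent; ketoconazole as positive control.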

[14] = target: Cytochrome P450 1A2 (Homo sapiens) (UniProt P05177); experiment: Cytochrome P450 Family 1 Subfamily A Member 2 (CYP1A2) small molecule antagonists: luciferase reporter qHTS assay (AID 1671199); note: nearly all actives have a fitted effect of over 50% in size; note: potency is the fitted concentration of half-maximal effect
Outline: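 Signal from luciferin formed by CYP1A2 from a proluciferin substrate is read as luminescence, expressed in relative luminescence units. Compounds sit with enzyme 10 min, NADPH-driven reaction runs 1 h, all at room temperature.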

[15] = qHTS assay to identify small molecule agonists of the progesterone receptor (PR) signaling pathway - cell viability counter screen (AID 1346799; calls by dose curve; note: nearly all actives have a fitted effect of over 45% in size; note: potency is the fitted concentration of half-maximal effect)
Outline: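 Viability was scored by ATP luminescence (CellTiter-Glo, 30 min, room temperature) in the same wells used for the reporter readout, after 16 hr compound exposure of PR-UAS-bla HEK293T cells.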

[16] = target: Cytochrome P450 2C9 (Homo sapiens) (UniProt P11712); experiment: Cytochrome P450 Family 2 Subfamily C Member 9 (CYP2C9) small molecule antagonists: luciferase reporter qHTS assay (AID 1671198); note: nearly all actives have a fitted effect of over 50% in size; note: potency is the fitted concentration of half-maximal effect
Outline: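 P450-Glo proluciferin substrate with CYP2C9 enzyme; 10 min RT preincubation, then NADPH regeneration 1 h at 37C; luciferin detection reagent 20 min RT, luminescence in relative luminescence units.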

[17] = target: Voltage-gated inwardly rectifying potassium channel KCNH2 (Homo sapiens) (UniProt Q12809); experiment: Human Ether-a-go-go-Related Gene (hERG) channel small molecule antagonists: fluorescence cell-based qHTS assay (AID 1671200); note: nearly all actives have a fitted effect of over 50% in size; note: potency is the fitted concentration of half-maximal effect
Outline: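 First, 1000 cells per well are seeded and cultured overnight at 37 C. Next, FluxOR II dye is loaded for 1 h at room temperature, protected from light. After 10 more minutes, stimulus is added and fluorescence is read.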

[18] = target: Nuclear receptor subfamily 1 group I member 2 (Rattus norvegicus) (UniProt Q9R1A7); experiment: Rat pregnane X receptor (rPXR) activation by small molecules, qHTS assay (AID 1346983); conditions: rPXR luciferase reporter cells, One-Glo luminescence, 24 h; max activation: stronger effect = higher value; note: nearly all actives have a fitted effect of over 20% in size
Outline: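 Cell-based rPXR activation assay: rPXR cells, 2,000 per well, rested 5hr at 37 C, then exposed to compounds in DMSO for 24 hr at 37 C. Luciferase activity read by One-Glo luminescence after 30 min at room temperature.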

[19] = target: Nuclear receptor subfamily 1 group I member 2 (Homo sapiens) (UniProt O75469); experiment: Human pregnane X receptor (PXR) activation by small molecules, qHTS assay (AID 1346985); note: nearly all actives have a fitted effect of over 40% in size
Outline: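 DPX-2 cells (HepG2 co-transfected with a PXR response element and a CYP3A4-promoter luciferase construct) were seeded at 2,000 per well, rested 5 hr at 37C, then exposed to DMSO-dissolved compounds for 24 hr. Activation was read as luciferase luminescence.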

[20] = target: Nuclear receptor subfamily 1 group I member 2 (Homo sapiens) (UniProt O75469); experiment: CYP3A4 induction through human pregnane X receptor (PXR) by small molecules, qHTS assay (AID 1346984); note: nearly all actives have a fitted effect of over 40% in size
Outline: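 DPX-2 reporter cells; 24h cpd, 37C; Luciferin-IPA 3uM final x3h; One-Glo 30 min RT; lumi read.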
% is set by controls: 0 for no effect and ±100 for the full control effect.

Chain of Cytochrome P450 1A2 (Homo sapiens) (P05177 whole entry, looked up): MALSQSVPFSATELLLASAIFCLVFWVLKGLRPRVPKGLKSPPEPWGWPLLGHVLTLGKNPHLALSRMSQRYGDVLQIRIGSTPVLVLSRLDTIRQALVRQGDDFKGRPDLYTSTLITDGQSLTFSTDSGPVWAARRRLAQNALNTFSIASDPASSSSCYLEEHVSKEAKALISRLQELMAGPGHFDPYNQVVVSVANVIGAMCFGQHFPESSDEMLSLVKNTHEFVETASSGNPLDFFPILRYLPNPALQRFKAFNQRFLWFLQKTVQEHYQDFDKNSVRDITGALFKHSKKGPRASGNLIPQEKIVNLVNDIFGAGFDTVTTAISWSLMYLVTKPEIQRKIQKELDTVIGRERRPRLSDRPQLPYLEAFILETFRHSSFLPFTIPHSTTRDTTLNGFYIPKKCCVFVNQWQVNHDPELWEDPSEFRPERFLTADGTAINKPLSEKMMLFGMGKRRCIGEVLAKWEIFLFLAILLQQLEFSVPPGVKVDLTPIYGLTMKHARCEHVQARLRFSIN
Chain of Nuclear receptor subfamily 1 group I member 2 (Homo sapiens) (O75469 whole entry, looked up): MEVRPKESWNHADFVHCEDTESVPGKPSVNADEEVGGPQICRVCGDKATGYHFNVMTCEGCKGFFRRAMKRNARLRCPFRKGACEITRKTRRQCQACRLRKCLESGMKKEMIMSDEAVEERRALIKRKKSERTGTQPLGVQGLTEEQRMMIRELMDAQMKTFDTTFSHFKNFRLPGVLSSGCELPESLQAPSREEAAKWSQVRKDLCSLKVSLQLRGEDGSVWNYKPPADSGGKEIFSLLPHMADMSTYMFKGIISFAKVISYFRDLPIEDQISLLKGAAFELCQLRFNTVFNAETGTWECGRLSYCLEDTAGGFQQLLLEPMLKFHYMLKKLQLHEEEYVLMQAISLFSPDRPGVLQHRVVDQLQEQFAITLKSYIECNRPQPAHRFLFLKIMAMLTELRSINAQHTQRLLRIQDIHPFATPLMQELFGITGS
Chain of Cytochrome P450 2D6 (Homo sapiens) (P10635 whole entry, looked up): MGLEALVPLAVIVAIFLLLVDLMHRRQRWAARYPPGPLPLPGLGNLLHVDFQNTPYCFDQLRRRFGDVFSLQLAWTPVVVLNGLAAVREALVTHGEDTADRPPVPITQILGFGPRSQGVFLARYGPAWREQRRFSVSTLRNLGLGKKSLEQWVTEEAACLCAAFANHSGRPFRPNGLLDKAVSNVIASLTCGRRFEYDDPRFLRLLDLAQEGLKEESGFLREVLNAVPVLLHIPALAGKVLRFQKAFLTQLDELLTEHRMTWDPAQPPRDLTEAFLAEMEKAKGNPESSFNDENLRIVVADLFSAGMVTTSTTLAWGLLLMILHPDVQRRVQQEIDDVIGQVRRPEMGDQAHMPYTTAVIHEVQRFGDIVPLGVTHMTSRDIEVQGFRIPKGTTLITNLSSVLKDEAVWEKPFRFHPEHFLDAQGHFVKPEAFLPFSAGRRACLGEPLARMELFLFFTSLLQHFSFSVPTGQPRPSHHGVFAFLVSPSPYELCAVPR
Chain of Thyrotropin-releasing hormone receptor (Homo sapiens) (P34981 whole entry, looked up): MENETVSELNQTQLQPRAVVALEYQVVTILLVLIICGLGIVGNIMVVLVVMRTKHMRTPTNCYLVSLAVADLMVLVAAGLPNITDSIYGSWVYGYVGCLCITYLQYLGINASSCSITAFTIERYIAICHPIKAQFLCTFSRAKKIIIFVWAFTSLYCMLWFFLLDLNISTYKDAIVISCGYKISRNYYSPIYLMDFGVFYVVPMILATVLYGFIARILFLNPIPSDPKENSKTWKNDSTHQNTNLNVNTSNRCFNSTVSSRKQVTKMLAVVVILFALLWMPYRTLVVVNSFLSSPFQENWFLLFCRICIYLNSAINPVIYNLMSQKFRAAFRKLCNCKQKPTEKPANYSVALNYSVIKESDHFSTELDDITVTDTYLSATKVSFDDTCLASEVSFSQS
Chain of Cytochrome P450 2C19 (Homo sapiens) (P33261 whole entry, looked up): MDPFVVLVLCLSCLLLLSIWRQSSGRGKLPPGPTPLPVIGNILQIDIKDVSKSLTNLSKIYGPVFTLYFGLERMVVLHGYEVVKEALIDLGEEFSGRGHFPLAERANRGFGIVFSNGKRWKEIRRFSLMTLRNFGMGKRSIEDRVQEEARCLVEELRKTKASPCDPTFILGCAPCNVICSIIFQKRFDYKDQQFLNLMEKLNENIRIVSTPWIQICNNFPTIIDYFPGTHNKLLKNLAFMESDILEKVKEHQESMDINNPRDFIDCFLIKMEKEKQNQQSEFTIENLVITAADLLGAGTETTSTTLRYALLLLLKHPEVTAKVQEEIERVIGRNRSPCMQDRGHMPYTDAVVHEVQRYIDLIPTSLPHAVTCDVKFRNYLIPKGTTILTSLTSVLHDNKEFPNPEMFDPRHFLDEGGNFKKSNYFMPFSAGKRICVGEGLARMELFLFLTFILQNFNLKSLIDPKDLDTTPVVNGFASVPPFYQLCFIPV
Chain of Cytochrome P450 2C9 (Homo sapiens) (P11712 whole entry, looked up): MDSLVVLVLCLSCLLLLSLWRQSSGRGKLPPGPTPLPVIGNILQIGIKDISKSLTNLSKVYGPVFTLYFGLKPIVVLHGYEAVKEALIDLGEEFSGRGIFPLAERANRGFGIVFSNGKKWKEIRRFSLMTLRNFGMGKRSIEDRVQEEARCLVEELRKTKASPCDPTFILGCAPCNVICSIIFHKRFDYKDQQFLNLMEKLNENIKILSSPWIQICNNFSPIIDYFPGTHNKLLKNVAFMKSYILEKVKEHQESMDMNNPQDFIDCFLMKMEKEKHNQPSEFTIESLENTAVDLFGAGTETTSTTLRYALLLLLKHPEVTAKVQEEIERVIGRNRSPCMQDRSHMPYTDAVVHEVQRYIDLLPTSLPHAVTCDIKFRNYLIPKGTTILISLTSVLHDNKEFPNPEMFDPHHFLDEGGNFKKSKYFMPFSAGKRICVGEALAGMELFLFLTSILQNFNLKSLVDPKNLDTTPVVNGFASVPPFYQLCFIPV
Chain of Voltage-gated inwardly rectifying potassium channel KCNH2 (Homo sapiens) (Q12809 whole entry, looked up): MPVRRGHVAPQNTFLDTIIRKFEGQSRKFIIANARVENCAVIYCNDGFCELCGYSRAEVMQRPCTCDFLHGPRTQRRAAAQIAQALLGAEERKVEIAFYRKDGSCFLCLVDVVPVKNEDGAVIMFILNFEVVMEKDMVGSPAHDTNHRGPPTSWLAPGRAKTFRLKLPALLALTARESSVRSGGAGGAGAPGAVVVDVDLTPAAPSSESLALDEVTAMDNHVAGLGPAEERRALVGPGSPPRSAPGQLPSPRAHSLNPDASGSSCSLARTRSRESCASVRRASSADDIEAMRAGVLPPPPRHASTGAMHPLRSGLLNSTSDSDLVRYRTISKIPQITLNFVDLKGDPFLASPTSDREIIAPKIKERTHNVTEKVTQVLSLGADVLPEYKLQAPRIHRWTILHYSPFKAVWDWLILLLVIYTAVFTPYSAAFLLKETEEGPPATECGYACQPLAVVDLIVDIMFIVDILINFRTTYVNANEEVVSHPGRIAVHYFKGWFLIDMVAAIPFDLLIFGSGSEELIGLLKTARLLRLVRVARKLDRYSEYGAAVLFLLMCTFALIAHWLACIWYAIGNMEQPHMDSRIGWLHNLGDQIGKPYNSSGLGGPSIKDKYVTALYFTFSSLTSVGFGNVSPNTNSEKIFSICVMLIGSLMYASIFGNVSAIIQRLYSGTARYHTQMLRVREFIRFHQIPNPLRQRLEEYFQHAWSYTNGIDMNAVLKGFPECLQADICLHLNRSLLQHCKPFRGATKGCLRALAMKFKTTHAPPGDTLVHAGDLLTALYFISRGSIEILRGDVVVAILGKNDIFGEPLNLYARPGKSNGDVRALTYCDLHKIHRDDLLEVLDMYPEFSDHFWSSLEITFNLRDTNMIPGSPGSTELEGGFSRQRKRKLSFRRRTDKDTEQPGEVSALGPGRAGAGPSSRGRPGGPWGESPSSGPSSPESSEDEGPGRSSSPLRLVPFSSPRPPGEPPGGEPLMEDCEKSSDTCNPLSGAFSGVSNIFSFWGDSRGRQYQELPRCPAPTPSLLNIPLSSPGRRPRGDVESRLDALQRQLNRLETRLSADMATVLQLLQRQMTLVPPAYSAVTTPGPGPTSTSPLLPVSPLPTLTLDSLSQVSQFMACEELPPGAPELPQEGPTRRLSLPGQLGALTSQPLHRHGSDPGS
Chain of Nuclear receptor subfamily 1 group I member 2 (Rattus norvegicus) (Q9R1A7 whole entry, looked up): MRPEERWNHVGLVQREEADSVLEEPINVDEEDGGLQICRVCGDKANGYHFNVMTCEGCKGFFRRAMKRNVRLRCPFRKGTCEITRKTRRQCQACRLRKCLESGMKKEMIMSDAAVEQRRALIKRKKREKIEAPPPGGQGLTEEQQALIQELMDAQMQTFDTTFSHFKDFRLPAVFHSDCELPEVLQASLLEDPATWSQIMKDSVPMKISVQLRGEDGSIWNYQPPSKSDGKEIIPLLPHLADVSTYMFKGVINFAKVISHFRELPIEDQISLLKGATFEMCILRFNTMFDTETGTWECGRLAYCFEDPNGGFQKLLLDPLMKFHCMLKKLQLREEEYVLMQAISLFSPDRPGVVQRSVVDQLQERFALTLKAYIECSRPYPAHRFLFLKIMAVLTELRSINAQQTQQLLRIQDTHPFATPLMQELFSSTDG

C=CC(=O)O[C@H]1C[C@@H]2CC[C@@]1(C)C2(C)C
inactive: Potency [1] | Potency [2] | outcome [3] | Potency [4] | Potency [5] | Potency [6] | Potency [7] | Potency [8] | Potency [9] | Potency [10] | Potency [11] | Potency [12] | Potency [13] | Potency [14]

CC/C(=C(/c1ccc(O)cc1)c1ccc(OCCN(C)C)cc1)c1ccccc1
active: Potency [15] 18 µM | Potency [6] 18 µM | Potency [7] 40.3 µM | Potency [10] 28.5 µM | Potency [12] 18.6 µM | Potency [13] 37.2 µM | Potency [16] 37.2 µM
inactive: Potency [4] | Potency [5]

CCNc1nc(NC(C)(C)C)nc(OC)n1
active: Potency [11] 61.1 µM | Potency [13] 35.6 µM | Potency [14] 20 µM
inactive: Potency [1] | Potency [2] | outcome [3] | Potency [4] | Potency [5] | Potency [6] | Potency [7] | Potency [8] | Potency [9] | Potency [10] | Potency [12] | Potency [16] | Potency [17]

CCCOC(=O)c1ccc(O)cc1
active: Potency [11] 48.6 µM
inactive: Potency [1] | Potency [2] | outcome [3] | Potency [4] | Potency [5] | Potency [6] | Potency [7] | Potency [8] | Potency [9] | Potency [10] | max activation [18] -0.262% | Potency [19]

Brc1cc(Br)cc(Br)c1
inactive: Potency [1] | Potency [2] | outcome [3] | Potency [4] | Potency [5] | Potency [6] | Potency [8] | Potency [9] | Potency [10] | Potency [11] | Potency [12] | Potency [13] | Potency [16] | Potency [17]

CCCC(=O)c1cc(O)c(O)cc1O
inactive: Potency [1] | Potency [2] | Potency [4] | Potency [5] | Potency [7] | Potency [9] | Potency [17]
active: Potency [6] 44.7 µM | Potency [8] 51.4 µM | Potency [10] 40.9 µM | Potency [12] 51.7 µM | Potency [13] 20 µM | Potency [16] 26.7 µM | Potency [14] 37.7 µM

CCOc1ccc([N+](=O)[O-])cc1
active: Potency [7] 55.3 µM | Potency [12] 80.9 µM | Potency [13] 8.09 µM | Potency [16] 16.1 µM | Potency [14] 32.2 µM
inactive: Potency [1] | Potency [2] | outcome [3] | Potency [4] | Potency [5] | Potency [6] | Potency [9] | Potency [11]

CC(=O)Nc1ccc(N=Nc2cc(C)ccc2O)cc1
inactive: Potency [1] | Potency [2] | outcome [3] | Potency [7] | Potency [9] | Potency [17]
active: Potency [8] 68.6 µM | Potency [10] 61.1 µM | Potency [11] 9.69 µM | Potency [12] 63.3 µM | Potency [13] 56.4 µM | Potency [16] 35.6 µM | Potency [14] 31.7 µM

O=S(=O)(c1ccc(OCc2ccccc2)cc1)c1ccccc1O
active: Potency [6] 61.1 µM | Potency [11] 61.1 µM | Potency [13] 6.33 µM
inactive: Potency [1] | Potency [2] | outcome [3] | Potency [7] | Potency [9] | Potency [17]

Cn1ccnc1
inactive: Potency [15] | Potency [2] | outcome [3] | Potency [4] | Potency [5] | Potency [6] | Potency [7] | Potency [8] | Potency [9] | Potency [10] | Potency [11] | Potency [12] | Potency [13] | Potency [16] | Potency [14] | Potency [17]

CCC(C)(C)c1ccc(CC(C)CN2C[C@@H](C)O[C@@H](C)C2)cc1 (stereo partly drawn)
active: Potency [12] 6.92 µM | Potency [13] 11 µM | Potency [17] 9.52 µM
inactive: Potency [1] | Potency [2] | outcome [3] | Potency [4] | Potency [5] | Potency [6] | Potency [7] | Potency [9] | Potency [10] | Potency [11] | max activation [18] -0.729% | Potency [20]

CCCCCCCCCC[N+](C)(CCCCCCCCCC)CCC[Si](OC)(OC)OC
active: Potency [15] 24.3 µM | Potency [8] 30.6 µM | Potency [10] 61.1 µM | Potency [12] 3.17 µM | Potency [13] 50.2 µM | Potency [16] 35.6 µM | Potency [14] 20 µM | Potency [17] 2.45 µM
inactive: outcome [3] | Potency [4] | Potency [5] | Potency [11]

CC(C)c1ccc2sc3ccccc3c(=O)c2c1
active: Potency [11] 17.2 µM | Potency [12] 28.3 µM | Potency [13] 7.96 µM | Potency [14] 7.1 µM
inactive: Potency [15] | Potency [1] | Potency [6] | Potency [7] | Potency [8] | Potency [9] | Potency [10] | Potency [17]

N#Cc1nc(Cl)c(Cl)c(Cl)c1Cl
inactive: Potency [1] | Potency [2] | outcome [3] | Potency [4] | Potency [5] | Potency [7] | Potency [12] | Potency [17]
active: Potency [6] 48.6 µM | Potency [8] 1.72 µM | Potency [10] 43.3 µM | Potency [11] 9.69 µM | Potency [14] 5.03 µM

NCc1cccc(C2CCN(C(=O)c3ccc(C#Cc4ccccc4F)o3)CC2)c1
active: Potency [15] 61.1 µM | Potency [12] 20 µM | Potency [13] 2 µM | Potency [16] 0.071 µM | Potency [14] 71 µM | Potency [17] 11 µM
inactive: outcome [3] | Potency [4] | Potency [5] | Potency [11]
